99 compounds from ChEMBL document CHEMBL3988442, “University of Dundee, Small-Polar-MMV Screening Library” (2021) can be followed below.

Each structure is given as a SMILES string. The campaign covered roughly 53,000 compounds. About 900 (1.7%) showed an effect of 50% or more. Only a selection was taken, and strong results are over-represented in it overall.

The subject of this experiment is Mycobacterium tuberculosis. The experiment in a line: Cornell - Phenotypic assay to identify agents that inhibit growth of Mycobacterium tuberculosis. Format: functional. More on the design: scale not given: direction of the effect not stated beside the values. The conditions noted are these: 10 mM as filed; unlikely as a test dose.
Take `c1cc(-c2c[nH]nc2C2CCCCC2)nc(N2CCCCCC2)n1`: the “Percent Effect” value is on record as 77.63%.
Then `COCCN1CCN(Cc2nc(-c3ccoc3)no2)CC1`, with -27.89%.
As for `COCCNC(=O)C(C)n1nc(-c2ccc(C)o2)cc(N)c1=O` (centres undefined), the “Percent Effect” value worked out at -59.92%.
The value for `Cl.c1csc(-c2noc(C3CNC3)n2)c1` was 106.9%; that for `OCCn1nccc1C1CCN(CCOc2ccccc2)CC1` was -26.3%; that for `O=S(=O)(c1ccc(F)c(F)c1)N1CCCC(c2nccs2)C1` (centres undefined) was -0.9721%.
With `COc1nsc2nc(C3CCCN3C(C)=O)ccc12` (centres undefined), the “Percent Effect” value was determined as 51.54%.
In the case of `Cc1cc(N2CCC(CC(N)=O)CC2)nc(-c2ccncc2)n1`, the “Percent Effect” value was 23.93%.
The value for `COCC(=O)NCc1ccc(-c2ncncc2C(=O)N(C)C)cc1` was 50.66%.
The value for `CC1CCN(Cc2ccccc2CNC(=O)C2CNC(=O)N2)CC1` (centres undefined) was -0.9762%; that for `CCC(CO)NCc1ccc(-c2ccc(Cl)cc2)o1.Cl` (centres undefined) was 16.24%.
Then `COCC(O)CN(C)C(=O)NCc1ccc(-c2ccn[nH]2)cc1` (centres undefined), with -4.972%; and `CNC(=O)[C@@H]1CN(C(=O)CCOC)C[C@H]1c1ccnc(N2CCCC2)n1.Cl`, with 43.65%; and `N#Cc1ccc(C(=O)N2CCC3(CC2)CC3)cc1`, with -6.813%.
For the compound `O=C1CN([C@@H]2CC[C@@H](NS(=O)(=O)c3ccccc3F)[C@H]2O)CCN1`, the “Percent Effect” value was -3.18%.
The value for `CCS(=O)(=O)N1CCc2ccc(NC(=O)Nc3cccc(C#N)c3)cc21` was 83.89%; that for `CC(Nc1nc(-c2ccncc2)nc2c1CCNC2)c1ccccc1` (centres undefined) was 16.91%.
The value for `Cc1ncsc1-c1nnc(C2CCCN2C(=O)Cn2cccn2)o1` (centres undefined) was -1.275%; that for `CC(C)c1cc(NC(=O)c2ccc(NC3CC3)nc2)[nH]n1` was -6.556%; that for `Cc1ccc(CN2CCN(CC3CC3)[C@@H]3CS(=O)(=O)C[C@@H]32)cc1C` was 21.5%.
For `CCc1nc(C(=O)N(CC)CC(=O)N(C)C)nn1-c1ccccc1Cl`, the “Percent Effect” value stood at 10.69%.
The value for `O=C(c1cc(-c2ccco2)cs1)N1CCOCC1` was 26.26%; that for `Cc1csc(C(C)(C)NCCOc2ccc(CC#N)cc2)n1` was -14.48%.
Then `Cc1cccc(CN2Cc3ccnn3CC(COCC3CC3)C2)n1.O=C(O)C(F)(F)F` (centres undefined), with 10.51%.
Then `COc1cccc2c1ccn2CCNC(=O)CC(C)C`, with -27.68%.
Take `Cl.NC(CC1CCCCC1)c1ccccc1` (centres undefined): the “Percent Effect” value is 52.12%.
The value for `Cc1cc2nccc(C3CCCN(C(=O)c4ccccc4F)C3)n2n1` (centres undefined) was 8.36%; that for `COc1ccc(Cl)cc1S(=O)(=O)N(C)CC(N)=O` was 28.08%.
The value for `Cn1c(NCc2ccc(C(N)=O)cc2)nc2cc(Cl)ccc21` was 60.39%.
Then `C=Cn1ncc(CN2CCC(c3ncc(Cl)cc3S(C)(=O)=O)CC2)c1C`, with 0.06604%; and `CCc1c(C)sc(NC(=O)CN2CCOCC2)c1C(=O)OC`, with 13.88%.
As for `CCc1noc(CNc2ccc(C(=O)N3CCCC3)cc2C)n1`, the “Percent Effect” value is -69.23%.
The value for `CCCc1cncnc1N1CCC(NCc2ccc(O)cc2)CC1` was 28.01%; that for `CCC(C(=O)NCCc1nc(C)cc(C(F)(F)F)n1)n1cccn1` (centres undefined) was -40.59%; that for `Cc1cccc(NC(=O)C2CCc3ccccc3N2)c1.Cl` (centres undefined) was 44.23%.
The value for `COc1cc(N2CCC3(CC2)CN(C)C(=O)CO3)ncn1` was -14.83%; that for `Cc1cnn(CC2CCCN2CCc2nc3ccccc3c(=O)[nH]2)c1` (centres undefined) was 106.5%; that for `Cn1ncc2c1CCCN(C(=O)C1CCCC1)C2` was 10.97%.
The value for `COC(=O)C(NC(=O)C(C)C)c1cc(F)ccc1F` (centres undefined) was 35.55%; that for `Cc1ccc(OCc2nc(CNCCn3cccn3)cs2)cc1` was 44.09%; that for `Cc1cc(C)n(CC(=O)N2CCCCC2CCN(C)C)c(=O)n1` (centres undefined) was 19.58%.
Consider `COc1ccc(NC2CCCN(Cc3cnc(N(C)C)s3)C2)cc1` (centres undefined), for which the “Percent Effect” value is 47.8%.
Then `NC(=O)C1CCN(C(=O)NC2CCc3cc(F)ccc32)CC1` (centres undefined), with -2.777%; and `Cc1cc(-c2ccnn2C)nc(C2CCN(S(C)(=O)=O)CC2)n1`, with 31.8%; and `CCN(CC)c1ccc(NS(=O)(=O)c2cccnc2)cn1`, with 24.54%.
The value for `Cc1cc(C)n(C2CN(Cc3noc(-c4ccccc4)n3)C2)n1` was 16.77%; that for `Cc1nccn1CCCn1cncc1-c1ccc2c(c1)CCC(C)N2C.Cl` (centres undefined) was 54.25%.
Turning to `CC(=O)N1CCC2(CCN(S(=O)(=O)c3ccccc3)CC2)C1`, the “Percent Effect” value is given as -13.67%.
Turning to `CCC(CN1CCOCC1)n1cncc1-c1ccc2c(c1)CCCN2C.Cl` (centres undefined), the “Percent Effect” value was 15.31%.
In the case of `Cc1ccc(-c2cccc(N3CCC(NC4CCOCC4)CC3)c2)cc1`, the “Percent Effect” value is recorded as 33.16%.
The value for `COc1ccc(OC)c(Sc2ncccc2C(=O)NCCSC)c1` was -9.266%; that for `CC(C)c1nc(CSc2nnc(C3CC3)n2CC(N)=O)no1` was 15.19%; that for `COc1ccccc1CCC(=O)N1CCCC(OCc2cccnc2)C1` (centres undefined) was -21.64%.
In the case of `CN(C)Cc1cc(=O)n2c(n1)CN(C(=O)c1ccc[nH]1)CCC2.O=C(O)C(F)(F)F`, the “Percent Effect” value worked out at -35.4%.
Turning to `Cc1oc(C)c(C(=O)NS(=O)(=O)c2ccc3c(c2)OCCCO3)c1C`, the “Percent Effect” value came out at 58.42%.
Then `O[C@@H]1C[C@H]2CN(Cc3ccccc3)[C@H](Cc3ccccc3)CN2C1`, with 7.945%.
As for `Cc1nn(C)c2c(NCc3ccncc3)nc(C3CC3)nc12`, the “Percent Effect” value is recorded as -8.977%.
Then `O=C(N1CCCC1)N1C[C@@H](OCc2cccnc2)[C@H]2OCCC[C@H]21.O=C(O)C(F)(F)F`, with 12.95%.
Turning to `CCCOc1ccc(Cl)cc1C(=O)N1CCC(n2cncn2)CC1`, the “Percent Effect” value is reported as -8.806%.
With `COc1ccc(CN(C)C(=O)NCc2c(C)cc(C)nc2OC)cc1`, the “Percent Effect” value is -10.68%.
The value for `Cc1nc2c(c(NCc3nc4ccccc4s3)n1)CCNCC2` was 90.34%.
`NC(=O)c1cnc(NC2CCC(c3ccccc3)CC2)c(Cl)c1` (centres undefined): the “Percent Effect” value is on record as 57.03%.
Then `O=C(O)C(F)(F)F.O=S(=O)(NCC1COCc2c(-c3ccncc3)nnn2C1)C1CC1` (centres undefined), with 13.64%.
In the case of `Cc1noc(C)c1C(=O)N[C@@H]1CC[C@@H](Oc2ccccc2)[C@@H]1O`, the “Percent Effect” value was found to be 21.33%.
Then `O=C(O)C(F)(F)F.O=C([C@H]1C[C@@H]2CCN(c3cccc(F)c3)C[C@H]2O1)N1CCCC1`, with 12.3%; and `CN(C)CCNC(=O)c1ccn(-c2ccc3ccccn23)n1.O=C(O)C(F)(F)F`, with 12.93%.
The value for `CC(C)c1nc(N2CCN3CCCC3C2)c2cnn(C)c2n1` (centres undefined) was 62.47%; that for `C=Cc1cccc(CN(Cc2cnn(C)c2)C2CC2)c1` was 14.04%.
Then `CCc1cc(N(C)Cc2ccno2)n2nc(C)c(C)c2n1`, with 28.15%; and `O=C(O)C(F)(F)F.O=C(O)C(F)(F)F.O=C(O)c1c(-c2cccnc2)ncc2c1CCN(Cc1ccccn1)C2`, with -51.27%; and `Cc1cccc(NC(=O)N2CCC3(CCC(C(=O)N(C)C)O3)CC2)c1` (centres undefined), with -3.897%.
`Cn1cccc1C(=O)N1CC2(CCN(C(=O)c3cccnc3)C2)C1.O=C(O)C(F)(F)F`: the “Percent Effect” value is -3.792%.
The value for `N#Cc1ccc(C(=O)O)nc1/C=C/c1cccc(F)c1` was 2.587%.
The value for `CNC(=O)C1CN(C)CCN(C(=O)CCn2nnc3ccccc32)C1` (centres undefined) was 37.61%; that for `CS(=O)(=O)c1snnc1C1CCN(Cc2cccc(O)c2)CC1` was -3.307%; that for `N#Cc1ncn(CCC(=O)Nc2cc(Cl)ccc2Cl)n1` was 44.53%.
As for `Cc1cc(C2CCCN(C(=O)c3cccnc3)C2)ccn1` (centres undefined), the “Percent Effect” value worked out at -13.34%.
The value for `CCC(C(=O)N(C)C)n1ccc2ncccc2c1=O` (centres undefined) was 6.503%; that for `COc1ccccc1C1CCN(C(=O)CN2C(=O)OC(C)(C)C2=O)CC1` was 53.49%; that for `CCS(=O)(=O)N1CCc2ccc(NC(=O)Nc3ccccc3)cc21` was 24.03%.
The value for `c1ccc(-c2cccc(N3CCC(NCCc4cscn4)CC3)c2)cc1` was 93.63%; that for `CN(Cc1cc2cc(F)ccc2[nH]1)c1cc(C2CCCNC2)ncn1` (centres undefined) was 13.11%.
The value for `COc1ccc(CN2CCC(CO)(Cc3ccc(Cl)cc3)CC2)c(O)c1` was 23.78%; that for `Cc1ccc(NC(=O)c2coc(C)n2)c(C)c1` was 2.34%; that for `COc1ccc(Cl)cc1S(=O)(=O)N(C)CC(=O)Nc1ccccc1` was 28.1%.
As for `COCc1nnc(C(=O)N2CCC(N3CCCCC3)CC2)o1`, the “Percent Effect” value is -29.51%.
The value for `CCOc1ccc(NC(=O)c2oc(CC)cc2C)cc1CO` was 34.25%.
The value for `Cc1cc(-c2cnc(NC3CC3)nc2-c2ccoc2C)on1` was 6.588%; that for `Cc1noc(C)c1CNC(=O)C(C)Oc1ccccc1F` (centres undefined) was -2.201%; that for `CN1CCC(c2[nH]ncc2S(C)(=O)=O)CC1` was 6.792%.
For the compound `COc1ccccc1NCc1cscn1.Cl`, the “Percent Effect” value is 16.2%.
The value for `Clc1cc(N2CCN(C3CCOCC3)CC2)nc2[nH]ccc12` was -30.2%; that for `Cc1ccccc1C(=O)N1C[C@@H](O)[C@H](N2CCOCC2)C1` was 51.24%.
The value for `CCc1ccc(S(=O)(=O)Nc2ccn(CC(=O)OC)n2)cc1` was 68.94%.
The value for `CCc1onc(C)c1C(=O)N1CCC(c2cc3ncccc3cn2)CC1` was -10.62%; that for `O=S(=O)(c1ccc(-c2cnco2)cc1)N1CCCC2(CCNCC2)CC1` was -3.285%.
As to `COCCC(=O)Nc1nccn1Cc1ccc(Br)cc1`, the “Percent Effect” value came to 27.83%.
Consider `O=C1NCC2(CCCN(C(=O)CCn3cnc4ccccc43)CC2)O1` (centres undefined), for which the “Percent Effect” value is reported as -0.9742%.
Then `COc1cccc(-c2cccc(-c3ccn(CC4COCCO4)n3)c2)n1` (centres undefined), with -2.003%.
